# Test results taken from PubChem BioAssay AID1159580 (chemical genetic matrix, 2015).
# Where “and” joins values, the source holds several entries; their conditions need not be identical. Equal entries are not always repeated. The whole screen tested about 5,500 compounds, of which about 2,000 (36%) were called active. Inconclusive results (about 18%) are left out. This is one part of the list. Values without a mark were called inactive. Rule as the data show it: active = normalized growth mostly below about 0.91 (no sharp cut-off); inconclusive = no clear call, values can overlap the other calls; inactive = mostly above about 0.92.
# Assay: chemical genetic growth profiling, strain panel (AID 1159580);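 also: tested at 20 µM; growth read once vehicle control cultures reached saturation at 30 °C; 1 = growth at the plate median or of vehicle wells; lower values mean less growth of the strain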
# Conditions: S. cerevisiae deletion strains, growth OD
compound,measurement,setting,value
CCCC(C(=O)OCCN(CC)CC)(c1ccccc1)c1ccccc1,normalized growth,"locus YAL013W, strain DEP1, stronger effect = lower value",0.991
same,normalized growth,"locus YAL021C, strain ccr4, stronger effect = lower value",0.981
same,normalized growth,"locus YAL026C, strain drs2, stronger effect = lower value",1.01
same,normalized growth,"locus YAL030W, strain snc1, stronger effect = lower value",0.985
same,normalized growth,"locus YAL040C, strain CLN3, stronger effect = lower value",1.03
same,normalized growth,"locus YBR009C, strain hhf1, stronger effect = lower value",1
same,normalized growth,"locus YBR021W, strain FUR4, stronger effect = lower value",0.92
same,normalized growth,"locus YBR023C, strain chs3, stronger effect = lower value",1
same,normalized growth,"locus YBR171W, strain sec66, stronger effect = lower value",0.998
same,normalized growth,"locus YBR229C, strain ROT2, stronger effect = lower value",1.01
same,normalized growth,"locus YBR231C, strain swc5, stronger effect = lower value",0.992
same,normalized growth,"locus YBR279W, strain paf1, stronger effect = lower value",0.995
same,normalized growth,"locus YCL011C, strain gbp2, stronger effect = lower value",1.01
same,normalized growth,"locus YCL016C, strain dcc1, stronger effect = lower value",0.995
same,normalized growth,"locus YCL029C, strain bik1, stronger effect = lower value",1
same,normalized growth,"locus YCL061C, strain MRC1 (second series), stronger effect = lower value",0.993
same,normalized growth,"locus YCL069W, strain vba3, stronger effect = lower value",1.01
same,normalized growth,"locus YCR088W, strain abp1, stronger effect = lower value",1
same,normalized growth,"locus YDL005C, strain med2, stronger effect = lower value",1
same,normalized growth,"locus YDL035C, strain GPR1, stronger effect = lower value",0.99
same,normalized growth,"locus YDL040C, strain nat1, stronger effect = lower value",1.01
same,normalized growth,"locus YDL074C, strain BRE1, stronger effect = lower value",0.997
same,normalized growth,"locus YDL101C, strain DUN1, stronger effect = lower value",1
same,normalized growth,"locus YDL134C, strain PPH21, stronger effect = lower value",0.979
same,normalized growth,"locus YDL185W, strain tfp1, stronger effect = lower value",0.994
same,normalized growth,"locus YDL192W, strain arf1, stronger effect = lower value",0.994
same,normalized growth,"locus YDR001C, strain nth1, stronger effect = lower value",1.01
same,normalized growth,"locus YDR069C, strain doa4, stronger effect = lower value",0.99
same,normalized growth,"locus YDR101C, strain arx1, stronger effect = lower value",0.986
same,normalized growth,"locus YDR137W, strain rgp1, stronger effect = lower value",1.18 [resistant] (active)
same,normalized growth,"locus YDR150W, strain NUM1, stronger effect = lower value",1
same,normalized growth,"locus YDR159W, strain sac3, stronger effect = lower value",1
same,normalized growth,"locus YDR162C, strain NBP2, stronger effect = lower value",0.997
same,normalized growth,"locus YDR195W, strain ref2",0.909
same,normalized growth,"locus YDR297W, strain sur2, stronger effect = lower value",1
same,normalized growth,"locus YDR318W, strain mcm21, stronger effect = lower value",0.993
same,normalized growth,"locus YDR334W, strain swr1, stronger effect = lower value",1.03
same,normalized growth,"locus YDR335W, strain msn5, stronger effect = lower value",1
same,normalized growth,"locus YDR363W, strain ESC2, stronger effect = lower value",1
same,normalized growth,"locus YDR388W, stronger effect = lower value",0.982
same,normalized growth,"locus YDR392W, strain spt3, stronger effect = lower value",0.962
same,normalized growth,"locus YDR502C, strain sam2, stronger effect = lower value",0.995
same,normalized growth,"locus YEL003W, strain gim4, stronger effect = lower value",0.999
same,normalized growth,"locus YEL037C, strain rad23, stronger effect = lower value",1
same,normalized growth,"locus YEL061C, strain CIN8 (second series), stronger effect = lower value",1.01
same,normalized growth,"locus YEL061C, strain CIN8, stronger effect = lower value",1
same,normalized growth,"locus YER002W, strain NOP16, stronger effect = lower value",1.02
same,normalized growth,"locus YER015W, strain faa2, stronger effect = lower value",1.01
same,normalized growth,"locus YER016W, strain bim1, stronger effect = lower value",0.987
same,normalized growth,"locus YER110C, stronger effect = lower value",0.999
same,normalized growth,"locus YER111C, strain swi4, stronger effect = lower value",1
same,normalized growth,"locus YER155C, strain BEM2 (second series), stronger effect = lower value",0.946
same,normalized growth,"locus YER155C, strain BEM2, stronger effect = lower value",1.01
same,normalized growth,"locus YER167W, strain BCK2, stronger effect = lower value",0.994
same,normalized growth,"locus YFR010W, strain ubp6, stronger effect = lower value",0.994
same,normalized growth,"locus YGL078C, strain dbp3, stronger effect = lower value",1.01
same,normalized growth,"locus YGL086W, strain mad1, stronger effect = lower value",0.988
same,normalized growth,"locus YGL167C, strain pmr1, stronger effect = lower value",0.999
same,normalized growth,"locus YGL173C, strain kem1, stronger effect = lower value",0.99
same,normalized growth,"locus YGL227W, strain vid30, stronger effect = lower value",1.01
same,normalized growth,"locus YGL240W, strain doc1, stronger effect = lower value",0.99
same,normalized growth,"locus YGL248W, strain PDE1, stronger effect = lower value",1.02
same,normalized growth,"locus YGL253W, strain hxk2, stronger effect = lower value",1.01
same,normalized growth,"locus YGR078C, strain PAC10, stronger effect = lower value",0.992
same,normalized growth,"locus YGR135W, strain pre9, stronger effect = lower value",0.958
same,normalized growth,"locus YGR229C, strain SMI1, stronger effect = lower value",0.976
same,normalized growth,"locus YGR252W, strain gcn5, stronger effect = lower value",0.877
same,normalized growth,"locus YHR013C, strain ard1, stronger effect = lower value",0.975
same,normalized growth,"locus YHR027C, strain rpn1, stronger effect = lower value",1
same,normalized growth,"locus YHR030C, strain SLT2, stronger effect = lower value",1 and 0.999
same,normalized growth,"locus YHR079C, strain IRE1 (second series), stronger effect = lower value",1.01
same,normalized growth,"locus YHR079C, strain IRE1, stronger effect = lower value",0.987
same,normalized growth,"locus YHR094C, strain hxt1, stronger effect = lower value",0.987
same,normalized growth,"locus YHR129C, strain ARP1, stronger effect = lower value",1.01
same,normalized growth,"locus YHR142W, strain chs7, stronger effect = lower value",1
same,normalized growth,"locus YHR200W, strain rpn10, stronger effect = lower value",0.993
same,normalized growth,"locus YIL066C, strain RNR3, stronger effect = lower value",0.987
same,normalized growth,"locus YIL073C, strain SPO22, stronger effect = lower value",1.01
same,normalized growth,"locus YIL125W, strain kgd1, stronger effect = lower value",0.996
same,normalized growth,"locus YIR030C, strain dcg1, stronger effect = lower value",0.989
same,normalized growth,"locus YJL092W, strain hpr5, stronger effect = lower value",1
same,normalized growth,"locus YJL095W, strain BCK1 (second series), stronger effect = lower value",0.994
same,normalized growth,"locus YJL095W, strain BCK1, stronger effect = lower value",0.996 and 0.988
same,normalized growth,"locus YJL115W, strain asf1, stronger effect = lower value",0.979
same,normalized growth,"locus YJL129C, strain trk1, stronger effect = lower value",1.01
same,normalized growth,"locus YJL134W, strain LCB3, stronger effect = lower value",1.01
same,normalized growth,"locus YJL154C, strain vps35, stronger effect = lower value",1.01
same,normalized growth,"locus YJL164C, strain tpk1, stronger effect = lower value",1
same,normalized growth,"locus YJL166W, strain qcr8, stronger effect = lower value",0.997
same,normalized growth,"locus YJL168C, strain set2, stronger effect = lower value",0.992
same,normalized growth,"locus YJL187C, strain SWE1 (second series), stronger effect = lower value",1.01
same,normalized growth,"locus YJL187C, strain SWE1, stronger effect = lower value",0.993
same,normalized growth,"locus YJR043C, strain POL32, stronger effect = lower value",1
same,normalized growth,"locus YJR066W, strain TOR1, stronger effect = lower value",0.954
